Only some compounds are listed: those with a hit (about 0.9% of all), similar ones and a draw of the others.
Rhodamine autofl: qHTS Assay for Spectroscopic Profiling in Rhodamine Spectral Region; Rhodamine-region fluorescence, 547/598 nm, Tris buffer; active compounds read high; max dye-equivalent concentration, M; 59,000 compounds, 0.05% hits; AID 594, 2007; in the data active = max dye-equivalent concentration above about 11 nM; inconclusive = between about 1.1 nM and that limit
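qHTS spectral profiling of compounds without any target or enzyme present, in pH 8.0 Tris buffer; plates were read after a 15-minute room-temperature incubation using the rhodamine-region filter set.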
A488 fluor: qHTS Assay for Spectroscopic Profiling in A488 Spectral Region. 59,000 compounds, 0.1% hits. max dye equivalency, M. compound autofluorescence, A488 spectral region, dye equivalency; Compound Type: qHTS ECL - MLSMR
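Autofluorescence read at ex 480/em 540 nm after 15 min RT in 100 mM Tris pH 8.0; compound signal normalized to A488 standard series on each plate, reported as dye-equivalent concentration at each test concentration.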
Texas Red fluor: qHTS Assay for Spectroscopic Profiling in Texas Red Spectral Region | Compound fluorescence, Texas Red channel, 547/618 nm; active compounds read high | 59,000 compounds, 0.06% hits | max dye-equivalent concentration, M; in the data active = max dye-equivalent concentration above about 10 nM; inconclusive = between about 1.1 nM and that limit
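Compound titrations in 100 mM Tris pH 8.0 were incubated 15 min at room temperature and read at 547 nm excitation / 618 nm emission. Texas Red six-point standard curve on each plate converted fluorescence to dye-equivalent concentration.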
Resorufin autofl: qHTS Assay for Spectroscopic Profiling in Resorufin Spectral Region; Compound fluorescence, resorufin region 547/598 nm, buffer; active compounds read high; 59,000 compounds, 0.04% hits; max dye-equivalent concentration, M
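Dye-equivalent concentration values derive from comparing each well's 547/598 nm fluorescence against resorufin standards included on every plate. Incubation was 15 min at room temperature in 100 mM Tris, pH 8.0.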
A647 fluor: qHTS Assay for Spectroscopic Profiling in A647 Spectral Region. 59,000 tested, under 10 active. Compound fluorescence, A647 channel (570/671 nm), Tris buffer. max dye-equivalent concentration, M. AID 592, 2007;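 note: values scaled relative to a standard on each plate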
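Compounds pinned into 100 mM Tris pH 8.0, 15 min at room temperature, then read with 570 nm excitation/671 nm emission filters. Fluorescence normalized to an on-plate six-point Alexa 647 standard curve, giving dye-equivalent concentration per compound concentration.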
Fluorescein fluor: qHTS Assay for Spectroscopic Profiling in Fluorescein Spectral Region; Compound autofluorescence, 480/540 nm, fluorescein-equivalent; active compounds read high; max fluorescein-equivalent concentration, M; 59,000 compounds, 0.91% hits; AID 593, 2007; in the data active = max fluorescein-equivalent concentration above about 10 nM; inconclusive = between about 1.1 nM and that limit
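Tris 100 mM pH 8.0; 15 min RT; CCD read, ex 480/em 540 nm. Output: fluorescein-equivalent concentration per compound concentration, from six-point dye series on each plate.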
An asterisk follows results filed as active; i = inactive; ? = inconclusive. Unless noted, the rule behind the calls is not given here.

SMILES	Rhodamine autofl	A488 fluor	Texas Red fluor	Resorufin autofl	A647 fluor	Fluorescein fluor
Nc1nonc1C(=O)NCCN=Cc1cc(Cc2ccccc2)cc(Br)c1O	i	i	i	i	1e-09	2e-08M*
CCc1c(C)c(C#N)c2nc3ccccc3n2c1-n1nc(C)cc1C	i	i	i	i	5.9e-08	?
Cc1noc(C)c1C(=O)N1CCC2(CCCN(Cc3nccs3)C2)CC1	i	i	i	i	1e-09	i
O=C(c1cccc(F)c1)N1CCC[C@@]2(CCN(c3ccccc3)C2)C1	i	i	i	i	1.1e-08	i
CN(C)Cc1ccccc1-c1nc(NCc2cccs2)c2ccccc2n1	i	i	i	i	2.9e-09	i
Cc1sc2nc(CSc3nc4ccccc4c(=O)n3CCCN3CCOCC3)[nH]c(=O)c2c1C	i	?	i	i	1e-09	3.4e-08M*
CCCCCNC(=O)C(C#N)c1nc2ccccc2nc1N1CCCC1 (centres undefined)	i	2.9e-08M*	i	i	1e-09	5.5e-07M*
CC(C)OCCCn1c(=NC(=O)c2ccncc2)c(C#N)cc2c(=O)n3ccccc3nc21	i	i	i	i	1e-09	1.9e-08M*
CN1C=CC2=C(C#N)C(N)C(C#N)(C#N)C(c3ccccc3)C2C1 (centres undefined)	i	?	i	i	5.7e-08	3.3e-08M*
O=S(=O)(Nc1nc2ccccc2[nH]1)c1ccccc1	i	i	i	i	7.5e-09	2.2e-08M*
CS(=O)(=O)N1CCC2(CCCN(Cc3cc(C(F)(F)F)cc(C(F)(F)F)c3)C2)CC1	i	i	i	i	1.2e-08	i
Cn1c(CN2CCCCC2)c(C#N)c2ccccc21	i	i	i	i	1e-09	2.5e-08M*
COc1ccccc1CCn1c(=O)c(-c2cccc(Cl)c2)nc2cncnc21	i	i	i	i	1e-09	i
CC(=O)O[C@H]1CC[C@@]2(C)[C@@H](CC[C@@]3(C)[C@H]2C(=O)C=C2[C@H]4C[C@](C)(C(=O)OCCN5CCCCC5)CC[C@]4(C)CC[C@@]23C)C1(C)C	i	i	i	i	2.1e-09	i

Screening results: PubChem BioAssay, National Center for Advancing Translational Sciences (NCATS)
